High-throughput results: PubChem, National Center for Advancing Translational Sciences (NCATS)
DT40 TDP1 no CPT = qHTS for Inhibitors of human tyrosyl-DNA phosphodiesterase 1 (TDP1): qHTS in cells in absence of CPT; DT40 Tdp1-/- hTDP1 cells, no CPT, ATP luminescence, 48 h; Potency, µM (highest dose often 46.2 µM), for the others: at the highest dose activity change, negative = growth inhibition, usual class: inhibitors; 420,000 compounds, 15% hits; AID 686978, 2013; further: on the % scale 0 is the no-effect control and ±100 the full control effect; nearly all actives have a fitted effect of over 55% in size
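Compound effects on proliferation are scored in DT40 Tdp1-/-;hTDP1 cells in the absence of CPT. ATP levels (CellTiter-Glo luminescence) are recorded after a ≥48 hr, 37 °C incubation.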
ATXN viability = cell viability loss in ATXN counter-screen. 400,000 compounds, 0.49% hits. S2 cells (HEK-293 line with an ATXN2-luciferase reporter) viability, CellTiter-Fluor protease fluorescence, 24 h. Potency, µM (highest dose often 56.7 µM), most hits filed as cytotoxic. AID 651635; further: nearly all actives have a fitted effect of over 40% in size
ATXN2 expr inh = ATXN2 expression inhibition | HEK-293 ATXN2-luciferase reporter, luminescence, 24 h | Potency, µM (series often up to 57 µM), for inactives: at the top dose activity change, negative = inhibition, most hits filed as inhibitors | 360,000 compounds, 0.72% hits | AID 1745845; further: on the % scale 0 is the no-effect control and ±100 the full control effect; nearly all actives have a fitted effect of over 55% in size
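ATXN2-luciferase reporter cells (luciferase flanked by upstream and downstream ATXN2 gene portions) were treated 24 h at 37 °C with compounds at up to 57 uM. SteadyGlo luminescence gave expression; GF-AFC fluorescence gave viability.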
HepG2 tox = kills HepG2 cells in TGF-b inhibitor counter-screen. Potency, µM (doses to about 46.1 µM), for the others: at the highest dose activity change, negative = cytotoxicity, usual class: cytotoxic. HepG2 CAGA-GFP viability, ATP luminescence, 18 h. 410,000 compounds, 0.76% hits
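HepG2 CAGA-GFP cells (1000/well, DMEM with 1% FBS) received compound, then TGF-beta at 500 pg/mL final, and were incubated 18 hours at 37 degrees C. Viability was read by CellTiter-Glo luminescence. Media-only wells were set as complete cell-killing and DMSO as no toxicity.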
TGFb SMAD3 inh = TGF-b pathway inhibition | Potency, µM (highest dose often 46.1 µM), for the others: at the top dose activity, negative = inhibition, hits mostly inhibitors | HepG2 CAGA-GFP TGF-b/SMAD3 reporter, GFP fluorescence, 18 h; TGF-beta stimulated, 500 pg/mL final | 410,000 compounds, 1.2% hits; further: on the % scale 0 is the no-effect control and ±100 the full control effect; nearly all actives have a fitted effect of over 65% in size
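TGF-beta reporter screen: HEPG2 CAGA-GFP, 1% FBS, 500 pg/mL TGF-beta final, 18 h; per-cell GFP summed per well; curves fitted and categorized by class.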
TDP1 cell CPT = DT40-hTDP1 cell growth loss with CPT; chicken DT40 Tdp1-/-;hTDP1 cells + 20 nM CPT, ATP luminescence, 48 h; 420,000 compounds, 12% hits; Potency, µM (doses to about 46.2 µM), for inactives: at the top dose activity change, negative = growth inhibition, most hits filed as inhibitors; AID 686979; further: on the % scale 0 is the no-effect control and ±100 the full control effect; nearly all actives have a fitted effect of over 55% in size
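Chicken DT40 Tdp1-/- cells complemented with human TDP1, 400 cells/well, exposed to compounds plus 20 nM camptothecin for at least 48 h at 37 C; viability read as ATP content by CellTiter-Glo luminescence.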
The depositor's hits bear a star; i = inactive; ? = inconclusive; nt = no result given; ! = not active in a repeat. An excerpt weighted towards active compounds, which were near 17% of everything screened. The call rests on the fitted dose curve; in most records, active means well fitted curve in the direction sought with a large enough effect; inconclusive means small, poorly fitted or top-dose-only effect, or another doubt; inactive means no such curve, though single readings can be large; an effect the other way counts as inactive or inconclusive. Potency means the concentration at half of the fitted maximal effect.

SMILES	DT40 TDP1 no CPT	ATXN viability	ATXN2 expr inh	HepG2 tox	TGFb SMAD3 inh	TDP1 cell CPT
COc1ccccc1NC(=O)C(C)Sc1nnc2ccc3ccccc3n12 (stereo unspecified)	?	?	5.9%	13.5%	6.5%	20.6µM*
COc1ccc(NC(=O)Cn2ncc(Cl)c(Cl)c2=O)cc1S(=O)(=O)N1CCOCC1	10.3µM*	?	?	5.4%	?	11.6µM*
CC(=O)OC1CCC2C3CCC4=CC(=O)CCC4(C)C3CCC2(C)[C@]1(C)O (stereo partly specified)	nt	i	9.4%	-7.7%	-12.5%	nt
COc1ccc2[nH]c(C)c(C(=O)CN(C)CC(OC)OC)c2c1	?	nt	nt	-52.2%	?	?
O=C(c1ccc([N+](=O)[O-])cc1)N(Cc1ccccc1)Cc1ccccc1	?	i	-7.1%	-20.2%	-7.2%	-6.4%
c1ccc(-c2ccc(N3CC[C@@]4(CCCNC4)C3)cc2)cc1	20.6µM*	nt	nt	nt	nt	18.4µM*
CC1(C)CC(=O)C=C(c2ccc(COC(=O)Cc3ccccc3)cc2)C1=O	-16.0%	i	3.1%	-3.4%	10.4%	-13.1%
O=C(Nc1cccc(F)c1)C1CCCN(S(=O)(=O)c2cnc[nH]2)C1 (stereo unspecified)	13.0%	i	3.6%	9.8%	6.1%	-1.4%
O=[N+]([O-])c1ccc(NCCCc2ccccc2)cc1	18.4µM*	i	nt	-22.6%	?	?
CCN(CC)S(=O)(=O)c1ccc2c(c1)C(=NO)c1cc(S(=O)(=O)N(CC)CC)ccc1-2	2.31µM*	?	?	-54.7%	?	2.31µM*
CCN(CC)S(=O)(=O)c1ccc(C(=O)Nc2cccc(C)c2)cc1	-20.4%	i	26.7%	7.5%	43.2%	?
COC(=O)c1ccc2nc(C)cc(Nc3cccc(Cl)c3C)c2c1	13µM*	i	-29.3%	-31.1%	-3.6%	11.6µM*
CC(C)OC(=O)c1cc2c(OCC(O)CNC(C)(C)C)cccc2[nH]1 (stereo unspecified)	-51.9%	i	-28.8%	nt	nt	?
CCOc1ccc(-c2nnc(SCC(=O)NCCC(C)C)nc2-c2ccc(OCC)c(OC)c2)cc1OC	?	nt	nt	-3.4%	31.0%	14.6µM*
Cc1cc(CN(C)C(=O)c2cc(COc3ccc4ncccc4c3)on2)on1	6.51µM*	i	-10.0%	-18.0%	-12.2%	7.31µM*
CC(=O)N(C)c1ccc(NC(=O)/C=C/c2ccccc2Cl)cc1	13µM*	i	49.8%	-15.4%	4.0%	?
O=C(/C=C/c1c[nH]c2ccccc12)c1cccc2ccccc12	11.6µM*	i	-6.4%	-76.8%	?	16.4µM*
Cc1ccc(-c2ccc([C@H]3[C@H]4C=CC[C@@H](C)[C@@H]4C(=O)N3Cc3ccccc3)c(F)c2)cc1	?	i	-4.8%	-6.5%	-18.8%	?
O=c1ccn(-c2ccccc2)[nH]1	-10.6%	i	6.5%	-1.5%	-4.6%	14.0%
COC(=O)[C@@H](Cc1c[nH]c2ccccc12)NC(=O)CCC(=O)c1ccc(F)cc1	19.8%	i	-2.0%	-13.0%	-14.3%	-9.0%
CCCC(c1nnnn1CCOC)N1CCN(c2nc3ccccc3s2)CC1 (stereo unspecified)	?	i	4.8%	6.9%	?	?
CCCOC(=S)Nc1ccccc1	-24.5%	i	5.8%	-27.3%	7.4%	-5.4%
